Mito fusion yeast = blocks mitochondrial division or promotes mitochondrial fusion | S. cerevisiae fusion-defective mutant growth rescue, CellTiterGlo 48 h | Potency, µM (series often up to 46.1 µM), without a hit: top-dose growth rescue (activation), usual class: activators | 320,000 tested, 0.23% active | AID 485298; also: % of control where 0% means no effect; nearly all actives have a fitted effect of over 45% in size
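Temperature-sensitive fusion-defective S. cerevisiae (e.g. fzo1-1, mgm1-5) were grown with compound in YPEG medium (3% ethanol, 3% glycerol) for 48 hours at 37C. Growth rescue was measured as viability by CellTiterGlo luminescence after 10 minutes at ambient.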
RORg inh = blocks mouse ROR gamma transcriptional activity. Drosophila S2 Gal4-RORgamma UAS-luciferase reporter, 20 h. Potency, µM (series often up to 53.6 µM), for the others: top-dose activity change, negative = inhibition, usual class: inhibitors. 310,000 tested, 5.4% active; also: % is scaled to controls: 0 for no effect and ±100 for the full control effect; nearly all actives have a fitted effect of over 60% in size
Target sequence (P51450 whole entry, looked up, the tested form may be a part): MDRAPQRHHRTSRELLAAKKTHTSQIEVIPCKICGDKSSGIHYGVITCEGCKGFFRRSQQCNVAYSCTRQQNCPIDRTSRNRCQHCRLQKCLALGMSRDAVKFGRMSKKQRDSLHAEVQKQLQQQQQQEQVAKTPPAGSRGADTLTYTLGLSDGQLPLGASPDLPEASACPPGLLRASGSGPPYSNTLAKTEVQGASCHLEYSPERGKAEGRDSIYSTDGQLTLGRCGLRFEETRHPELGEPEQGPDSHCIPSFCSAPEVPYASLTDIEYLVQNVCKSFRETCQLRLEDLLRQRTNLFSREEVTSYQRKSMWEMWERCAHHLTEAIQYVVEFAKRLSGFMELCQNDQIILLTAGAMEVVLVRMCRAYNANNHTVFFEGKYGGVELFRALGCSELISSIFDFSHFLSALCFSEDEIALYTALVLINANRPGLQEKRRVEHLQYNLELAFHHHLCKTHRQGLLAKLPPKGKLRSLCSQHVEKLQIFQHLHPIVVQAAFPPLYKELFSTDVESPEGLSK
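Drosophila Schneider cells stably carrying a metallothionein-driven Gal4 DBD–ROR gamma fusion and a UAS-Photinus luciferase reporter were exposed to compound for 1 hr, then induced with copper sulfate (700 uM final) for 20 hr at ambient temperature before luminescence reading.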
Gal4-VP16 FLuc = counter-screen for ROR gamma inhibitors: Gal4-VP16 reporter. AID 2546. Potency, µM (highest dose often 53.6 µM), for the others: at the highest dose activity, negative = inhibition, usual class: inhibitors. 310,000 tested, 3.5% active. Drosophila S2 Gal4-VP16 UAS-luciferase, luminescence, 20 h;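 also: Gal4-VP16 expression switched on by copper sulfate through the metallothionein promoter; % is scaled to controls: 0 for no effect and ±100 for the full control effect; nearly all actives have a fitted effect of over 50% in size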
BCR signal inh = chronic active BCR signaling inhibition | ABC-DLBCL IkBa-CBG/CBR reporter, luminescence ratio, 4 h | 340,000 tested, 0.05% active | Potency, µM (top dose mostly 46.1 µM), inactives show at the top dose activity change, negative = inhibition, hits mostly inhibitors; active = well fitted inhibition curve with a large enough effect in the signal ratio, with a control signal flat, not every such curve was filed as active; inconclusive = small, poorly fitted or top-dose-only effect, or effect the other way, or a change in a side signal; the % refers to the signal ratio;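 also: plate controls were basal doxycycline-induced cells for no effect and cells given 10 µM MG132 for full effect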
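Cell line TMD8 (human ABC DLBCL), stably expressing tet-inducible CBG68-IkBa fusion and CBR; IMDM/0.5% FBS; cpd up to 46 uM; dox induction, 4 h, 37C/5% CO2; dual luminescence; green/red ratio; MG132 control.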
uPA surface inh = blocks generation of uPA at the cell surface. cell surface uPA generation assay, qHTS. Potency, µM (top dose mostly 38.3 µM), for inactives: at the top dose activity change, negative = inhibition, actives largely listed as inhibitors. 330,000 tested, 0.31% active. AID 540303; active = well fitted inhibition curve with a large enough effect; inconclusive = small, poorly fitted or top-dose-only effect; inactive = no such curve, though single readings can be large or run the other way; tested in mouse RAW 264.7 cells; also: % is scaled to controls: 0 for no effect and ±100 for the full control effect; nearly all actives have a fitted effect of over 55% in size
Integrin act MD = activates integrin-mediated alleviation for muscular dystrophy; alpha7betagal myoblasts, beta-gal FDG fluorescence, 48 h; 350,000 tested, 0.064% active; Potency, µM (highest dose often 38.3 µM), inactives show at the highest dose activation, most hits filed as activators;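 also: 100% = response of the positive control SU9516; nearly all actives have a fitted effect of over 60% in size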
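alpha7betagal+/- myoblasts (passage 13, 250/well) treated 48 h at 37C with compounds at 1:260 dilution of DMSO stock. Lysed, then beta-galactosidase activity read as FDG fluorescence (ex 480/em 540) after 30 min, with pre-read for autofluorescence.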
The depositor's hits bear a star; ? = inconclusive; / = no result shown; [ ] = remark or other dose. In the library only some 5.5% were active in any assay of this set; here they are far more common. Unless noted, calls follow the shape of the dose curve; as a rule, active = well fitted curve in the direction sought with a large enough effect; inconclusive = small, poorly fitted or top-dose-only effect, or another doubt; inactive = no such curve, though single readings can be large; an effect the other way counts as inactive or inconclusive. Potency is read from the fitted curve at half-maximal effect.

SMILES | Mito fusion yeast | RORg inh | Gal4-VP16 FLuc | BCR signal inh | uPA surface inh | Integrin act MD
COCCn1c(=NC(=O)CSC(C)=O)sc2cc(OC)ccc21 | 13.1% | -19.4% | -4.3% | -19.7% | ? | -5.4%
Fc1ccc(NC(=S)NCc2cccnc2)cc1 | 3.4% | 10.6% | 4.4%[10 µM] | 4.3% | 2.0% | -14.9%
O=C(Nc1nnc(Cc2ccccc2)s1)c1ccco1 | 3.8% | ? | 22.5% | ? | -10.7% | -5.2%
Cc1ccc2c(c1)N(S(=O)(=O)c1ccc(CN3C(=O)c4cccnc4C3=O)s1)CCO2 | 1.2% | -18.6% | -6.0% | -2.1% | -0.6% | -5.1%
COC(=O)c1cccc(C23CC4(C2)[C@H](CN(C)[C@@H]4c2ccccc2)C3c2ccc(Cl)nc2)c1 (some centres undefined) | / | 9.2% | -15.1% | / | / | /
CC1=C(C(=O)N(C)C)CC(CC(=O)NCCc2ccccn2)C(=O)N1Cc1ccccc1 (centres undefined) | / | / | / | / | / | -10.3%
Cn1c(CSCc2ccccc2Cl)n[nH]c1=S | -7.3% | -13.7% | -9.1% | -0.8% | -4.2% | 8.7%
COc1cccc(C(=O)N2N=C(c3cccc(OC)c3)CC2(O)C(F)(F)F)c1 (centres undefined) | 1.9% | 11.2µM* | -18.2% | ? | 3.5% | 13.7%
Cc1ccc(NC(=O)CN(C)C(=O)C(C)OC(=O)c2ccccc2NCCO)cc1 (centres undefined) | -6.6% | / | / | ? | 1.7% | -23.4%
O=C(O)CCC1CCCC1 | / | -13.2% | -7.9% | / | / | /
CCCCc1nc2cc(C(=O)NCCc3c(C)n[nH]c3C)ccc2o1 | / | / | / | / | -1.2% | -13.3%
COc1cccc(CN(C)C(=O)c2cc(COc3c(F)cccc3F)on2)c1 | -1.7% | 17.0% | -17.6% | 0.1% | -0.5% | -24.1%
O=C(Nc1ncc(Cc2cccc([N+](=O)[O-])c2)s1)c1ccco1 | -1.3% | ? | ? | -4.8% | ? | -20.7%
CCc1cc(-c2n[nH]c(=S)n2Cc2ccccc2)cs1 | 19.6% | 3.16µM* | 6.31µM* | 18.1% | 6.4% | -15.7%
Cc1nn(Cc2ccc(C(=O)Nc3nccs3)cc2)c(C)c1Cl | 0.8% | 12.6µM* | ? | ? | -2.9% | 0.0%
COC(=O)c1cn(CCC#N)nc1-c1ccc2ccccc2c1 | 1.5% | 1.0% | 8.2% | -14.2% | -4.1% | -3.5%
Oc1c(C(c2ccccc2Cl)N2CCCC2)sc2nc(-c3ccco3)nn12 (centres undefined) | / | / | / | 3.3% | / | /
O=C(Nc1cccc(-n2cnnn2)c1)c1cnccc1Cl | 6.1% | -25.2% | 3.9% | -19.3% | 0.4% | -10.9%
CC(Sc1ncnc2sc(-c3ccccc3)cc12)C(N)=O (centres undefined) | -2.4% | 12.6µM* | -25.4% | -2.1% | -18.0% | 7.4%
Fc1ccc(/C=N/Nc2nnnn2-c2ccccc2)cc1 | 4.9% | 11.2µM* | ? | -0.5% | 1.7% | 10.7%
Cc1cccc(CNc2ccnc(-c3ccccc3CN(C)C)n2)c1 | / | -30.9% | 1.2% | / | / | /
CC1CCC(C(C)C)C(OC(=O)C[n+]2cc(-c3ccc(Cl)cc3)n3c2CCCCC3)C1 (centres undefined) | 1.8% | -104.9% | 10µM* | ? | -12.1% | 0.0%
Cc1nnc(C)n1/N=C/c1c(O)ccc2ccccc12 | -0.6% | -14.8% | 4.9% | -13.4% | 4.4% | 0.0%
COc1cc(OC)cc(C(=O)NNC(=S)NC(=O)c2cccnc2)c1 | 1.4% | 11.2µM* | -22.3% | -21.8% | 7.6% | -1.0%
CC(C)CN1C(=O)c2ccc(C(=O)Nc3nccs3)cc2C1=O | 5.9% | 8.91µM* | ? | -0.2% | -1.4% | 11.0%
SMILES | Mito fusion yeast | RORg inh | Gal4-VP16 FLuc | BCR signal inh | uPA surface inh | Integrin act MD
COc1cccc(C2=NN(C(=O)c3ccc(C)o3)C(O)(C(F)(F)F)C2)c1 (centres undefined) | 17.6% | -79.4% | ? | ? | / | 3.6%
Fc1ccc(-n2c(=S)[nH]c3cccnc32)cc1 | 1.3% | ? | ? | -0.1% | -5.0% | -1.2%
CC(C)Oc1ccc(Cn2c(-c3ccco3)n[nH]c2=S)cc1 | 24.2% | 2.82µM* | 4.47µM* | 0.0% | -1.0% | 11.9%
CCN(CC)CCC(c1ccc(N(C)C)cc1)c1c(OC)cc(OC)c2c1OC(=O)CC2c1ccc(N(C)C)cc1 (centres undefined) | / | 28.4% | 0.3% | / | / | /
CCn1c(C(=O)N2CCCC(C(=O)NCCCc3ccccc3)C2)cc2sccc21 (centres undefined) | ? | ? | 11.2µM* | ? | -6.5% | -43.1%
COC(=O)C1=NN(C(=O)c2ccc(C)cc2)C(O)(c2ccc(Cl)cc2)C1 (centres undefined) | 13.1% | -34.9% | -5.9% | -8.7% | -9.2% | 9.6%
O=C(CC1S/C(=N/N=C/c2cccs2)NC1=O)Nc1ccccc1F (centres undefined) | -4.6% | 8.91µM* | -22.7% | 4.7% | 0.0% | -54.1%
C/C(=C\C(=O)O)C(=O)Nc1nccs1 | -1.9% | -0.5% | 6.4% | -3.0% | 2.7% | 10.5%
O=S(=O)(NCc1ccccn1)c1cccc2nsnc12 | -1.4% | 7.94µM* | ? | 9.4% | -4.0% | 10.5%
O=C(NC(=S)Nc1ccc(N2CCOCC2)c(Cl)c1)c1cncc(Br)c1 | -2.7% | 1µM* | 0.562µM* | -7.5% | 0.5% | 0.5%
COc1ccc(C2=Nn3c(nnc3-c3ccccc3C(F)(F)F)SC2)cc1OC1CCOC1 (centres undefined) | / | / | / | -13.9% | ? | /
COc1cccc(C2=CC(c3ccccc3)n3nnnc3N2)c1 (centres undefined) | -3.8% | ? | 35.5µM* | 10.1% | ? | -20.8%
COc1ccc(-c2nc(-c3ccccn3)nc(N3CCN(C)CC3)c2C#N)cc1 | 12.2% | 1.41µM* | -6.6% | -4.2% | -3.3% | 7.1%
O=C(Nc1nccs1)c1ccc(COc2c(F)c(F)cc(F)c2F)o1 | -2.1% | / | / | -1.3% | ? | -5.2%
C[C@]1(O)CC(=O)C=C[C@H]1Nc1ccccc1 | / | / | / | / | 8.91µM* | -27.0%
CCn1ccnc1CN1CCc2c([nH]c3ccccc23)C1C1CCCCC1 (centres undefined) | -4.8% | 12.6µM* | ? | ? | -4.3% | 13.2%
Cc1ccccc1OCCC(=O)Nc1ccc(F)c(Cl)c1 | 21.1% | 5.62µM* | 4.47µM* | 0.3% | 5.2% | 5.0%
CC(C)N(C(=S)Nc1cccc(C(F)(F)F)c1)C(C)c1ccccn1 (centres undefined) | -10.2% | ? | 2.7%[10 µM] | ? | -4.4% | -14.8%
Fc1ccc(-n2c(Cc3cccs3)n[nH]c2=S)cc1Cl | 16.8% | 14.1µM* | -5.8% | 1.4% | -1.0% | -12.2%
Cc1cc(NC(=O)CSc2n[nH]c(-c3ccc(Cl)cc3Cl)n2)no1 | 11.1% | / | / | ? | -10.9% | -15.2%

Screening data as filed in PubChem BioAssay.
